Results on 40 compounds are retold here after PubChem BioAssay.

In general, inhibition refers to the relative decrease from the control value, in per cent.

Values without a mark were called inactive. Calls of active or inactive are those of the source.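 The calls were made as follows: active = inhibition above the hit cutoff set in the earlier primary screen (cut at about 27% in these data); inactive = the rest.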

In this experiment the target is Protein phosphatase methylesterase 1 (Homo sapiens) (UniProt Q9Y570). The experiment in a line: PME-1 inhibitor activity retest, confirmation, biochemical, fluorescence polarization, FP-Rh probe, triplicate (AID 2171).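 Also: 0% = enzyme with DMSO and 100% = wells lacking PME-1.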 Particulars: recombinant PME-1, FP-Rh probe fluorescence polarization; at 5.9 µM; hits give high values. (In general: In fluorescence polarisation assays a small probe gives low polarisation when free and higher when bound to something large.)
Sequence of Protein phosphatase methylesterase 1 (Homo sapiens) (Q9Y570 whole entry, looked up): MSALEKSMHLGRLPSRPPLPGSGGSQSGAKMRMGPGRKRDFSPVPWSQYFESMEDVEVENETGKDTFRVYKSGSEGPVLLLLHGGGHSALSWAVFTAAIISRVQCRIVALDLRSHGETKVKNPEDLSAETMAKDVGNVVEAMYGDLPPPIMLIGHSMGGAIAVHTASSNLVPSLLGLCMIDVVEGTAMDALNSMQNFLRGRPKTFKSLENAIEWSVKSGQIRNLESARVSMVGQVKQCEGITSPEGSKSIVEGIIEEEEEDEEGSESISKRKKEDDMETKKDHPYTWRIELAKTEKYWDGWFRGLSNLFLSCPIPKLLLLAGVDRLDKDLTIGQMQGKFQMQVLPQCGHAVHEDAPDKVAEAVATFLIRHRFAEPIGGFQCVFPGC
Regarding `O=c1ccc2cc3c([nH]c4ccc(Br)cc43)oc-2c1O`, the inhibition was -63.1%. Then `CCc1ccc(S(=O)(=O)/N=C2\C=C(Nc3ccc(C(=O)O)cc3)C(=O)c3ccccc32)cc1`, with 33.3% (active).

In the case of `COc1ccc(-c2oc(NC(=O)CCl)c(C#N)c2-c2ccc(OC)cc2)cc1`, the inhibition is 22.7%. Next, `COc1cc(N=Nc2cccc(S(N)(=O)=O)c2)c2ccccc2c1N`: 33.1% (active); `COc1ccc(/C=N/Nc2cc(C)nc3ccc(Br)cc23)cc1`: 12.9%; `CCCCC(=Nc1ccc(N)cc1)C1=C(O)C(C(=O)OC)C(C)(C)CC1=O` (stereo not given): 13.4%. Then `O=C(O)c1ccc(N=Nc2c(O)[nH]c3cc(Cl)ccc23)cc1`, with 116% (active); and `CCOC(=O)c1c(C)[nH]c(C2=NNC(=Nc3ccc(OCC)cc3)SC2)c1C`, with 18.9%. In the case of `Cc1cc(N)ccc1-n1c(C)ccc1C`, the inhibition is 6.22%. Next, `CCCCN(C)C1=CC2=CC(=C(C#N)C#N)CCC2CC1` (stereo not given): -13%; `CCn1cc(C(=O)NCCCN2CCCC(C)C2)c(=O)c2cc(S(=O)(=O)N(C)C3CCCCC3)ccc21` (stereo not given): 45.2% (active). Next, `O=C(c1ccc2oc(CCCc3ccccc3)nc2c1)N1CCCC(CCCO)C1` (stereo not given): 23.5%; `O=C(Nc1ccc(Nc2ccccc2)cc1)Nc1ccccc1Cl`: -2.21%.

For `O=C(CSc1nnc(SCc2ccccc2Cl)s1)N/N=C/c1c[nH]c2ccccc12`, the inhibition is 19.3%. As for `CC1=NN(c2ccccc2)C(=O)C1N=Nc1cccc(O)c1` (stereo not given), the inhibition was 28.1% (active).

As for `O=C(CCCSc1ccccc1)Nc1nc(-c2ccco2)c(-c2ccco2)s1`, the inhibition was 6.79%. Next, `Cc1cc(C)c2c(N)c(C(=O)NN)sc2n1`: 10.5%.

Regarding `Cc1cc(C(=O)CC#N)c(C)n1-c1ccc(OC(F)F)cc1`, the inhibition was 45.9% (active). Next, `O=C(NNc1nc2c(F)cccc2s1)c1cc(=O)c2ccccc2o1`: 58.6% (active); `O=C(O)CSc1cc(NS(=O)(=O)c2ccc(Cl)cc2)c2ccccc2c1O`: 14.2%. Then `Nc1ccc(O)c2c1C(=O)c1ccccc1C2=O`, with 46.5% (active); and `O=C(CNc1cccc2ccccc12)N/N=C/c1cccc(Oc2ccccc2)c1`, with 31.1% (active); and `CC1=NC(=O)C(N=Nc2cccc(O)c2)N1c1ccccc1` (stereo not given), with 24.1%.

With `COc1ccc(O)c(-c2cc(-c3cccc(Br)c3)n[nH]2)c1`, the inhibition was 23.7%. Next, `Cn1c(=O)c(C#N)c(-c2ccc(F)cc2)c2cc(C(=O)c3cc(Cl)cc(Cl)c3O)cnc21`: 59.1% (active); `CCn1c(CSc2nnc(-c3ccncc3)n2CCOC)nc2cc(C(=O)O)ccc21`: 51.1% (active). Then `N=c1oc2cc(O)ccc2cc1C(=O)Nc1nc2ccccc2s1`, with 25.7%; and `CCn1c(CSc2nnc(-c3ccncc3)n2C)nc2cc(C(=O)O)ccc21`, with 51.5% (active); and `O=C(N/N=C/c1c(O)ccc2ccccc12)Nc1ccccc1`, with 35.5% (active). Consider `Cc1cc(C(=O)N/N=C/c2cccc([N+](=O)[O-])c2)c(C)n1-c1ccccc1`, for which the inhibition was -3.77%. Next, `O=C1c2ccccc2-c2onc3ccc(NCCCn4ccnc4)c1c23`: 163% (active); `COc1ccc2[nH]c3c(N4CCc5ccccc5C4)ncnc3c2c1`: 30.2% (active). Then `CC1=NN(c2ccccc2)C(=O)/C1=C/c1c(O)n(-c2ccc(F)c(Cl)c2)[nH]c1=O`, with 49% (active); and `Nc1c(C(=O)Nc2ccccc2F)sc2nc(-c3ccco3)ccc12`, with 19.9%. On to `CCc1nnc(NC(=O)c2sc3nc4c(cc3c2N)CCCCCC4)s1`, for which the inhibition was 16.3%. Then `CC1=NN(c2ccccc2)C(=O)/C1=C/c1c(O)n(-c2ccc(F)cc2)[nH]c1=O`, with 52.1% (active); and `Cc1cc(-c2nnc(SCC(=O)Nc3nc(-c4ccc(Cl)cc4)cs3)o2)no1`, with -22.5%; and `COc1ccc(-c2cc(-c3cc(OC)ccc3O)[nH]n2)cc1`, with 71% (active). Then `CN(C)c1ccc(NC(=O)Nc2ccc3snnc3c2)cc1`, with 21%; and `COc1ccc(-c2nc(NC(=O)c3[nH]c(C)c(C(C)=O)c3C)sc2C)cc1`, with 55% (active).
